# Experimental data as given in PubChem BioAssay (NCATS).
# Inconclusive results are not listed. Entries that show only a call come without a potency. Calls of active or inactive are those of the source. Calls follow the shape of the dose curve; as a rule, active = well fitted inhibition curve with a large enough effect; inconclusive = small, poorly fitted or top-dose-only effect; inactive = flat fitted curve, though single readings scatter.
# Target: Ubiquitin carboxyl-terminal hydrolase 1 (Homo sapiens) (UniProt O94782)
# Sequence (O94782 whole entry, looked up): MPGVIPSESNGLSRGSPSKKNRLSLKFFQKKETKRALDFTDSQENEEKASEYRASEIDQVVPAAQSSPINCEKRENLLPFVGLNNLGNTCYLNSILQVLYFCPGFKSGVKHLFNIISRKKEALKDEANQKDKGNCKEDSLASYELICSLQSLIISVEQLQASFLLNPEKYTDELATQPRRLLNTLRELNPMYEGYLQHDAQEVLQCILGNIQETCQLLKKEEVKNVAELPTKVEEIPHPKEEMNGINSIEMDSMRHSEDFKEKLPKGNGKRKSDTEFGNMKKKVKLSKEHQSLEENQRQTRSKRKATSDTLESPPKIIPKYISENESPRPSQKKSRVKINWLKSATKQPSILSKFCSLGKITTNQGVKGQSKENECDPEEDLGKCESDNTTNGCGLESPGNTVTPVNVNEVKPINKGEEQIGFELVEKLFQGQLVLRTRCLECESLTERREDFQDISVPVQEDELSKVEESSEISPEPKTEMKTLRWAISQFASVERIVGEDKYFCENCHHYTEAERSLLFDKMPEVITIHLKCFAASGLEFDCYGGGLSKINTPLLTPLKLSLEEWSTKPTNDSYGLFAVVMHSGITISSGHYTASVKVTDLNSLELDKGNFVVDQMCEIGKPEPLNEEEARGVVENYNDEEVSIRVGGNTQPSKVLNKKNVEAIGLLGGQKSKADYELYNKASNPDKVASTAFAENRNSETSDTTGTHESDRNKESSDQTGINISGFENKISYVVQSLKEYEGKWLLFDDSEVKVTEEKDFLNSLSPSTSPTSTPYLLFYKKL
# Test: Inhibitors of USP1/UAF1: Pilot qHTS (AID 504865); also: nearly all actives have a fitted effect of over 35% in size
# Settings: purified USP1/UAF1, Ub-rhodamine cleavage fluorescence; series mostly up to 114 µM
# In short: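 1nM USP1/UAF1 + cpd, 15 min RT; start w/ Ub-Rho 150nM final; kinetic FL 480/540 nm, 6 reads q60 s. Buffer 50mM HEPES pH 7.8, 0.5mM EDTA, 1mM TCEP, 0.01% Tween-20, 0.1 mg/ml BSA.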
# Potency is read from the fitted curve at half-maximal effect.
row,SMILES,Potency
1,Cc1ccc(-c2ncc(Cl)cc2-c2ccc(S(C)(=O)=O)cc2)cn1,inactive
2,Cl/C(=C\n1cncn1)c1ccc(Cl)cc1Cl,inactive
3,CC1CCc2c(N3CCC(O)CC3)c(F)cc3c(=O)c(C(=O)O)cn1c23 (configuration not stated),inactive
4,NC(=S)N/N=C/c1cccnc1,inactive
5,CN1CCc2cccc3c2[C@H]1Cc1ccc(O)c(O)c1-3,inactive
6,CN1CCC(OC(c2ccccc2)c2ccccc2)CC1,inactive
7,CC1=C(C(=O)O)N2C(=O)[C@@H](NC(=O)[C@H](N)c3ccccc3)[C@H]2SC1,inactive
8,NC(=O)n1c(O)c(C(=O)c2cccs2)c2cc(Cl)ccc21,inactive
9,CN(C)CCOC(=O)C(c1ccccc1)C1(O)CCCC1 (configuration not stated),inactive
10,O=C1C(O)=C(O)C(=O)C(O)=C1O,50.1 µM (active)
11,CCN(CC)CCOc1ccccc1C(=O)CCc1ccccc1,inactive
12,CN1CCC[C@@H]1CCO[C@](C)(c1ccccc1)c1ccc(Cl)cc1,inactive
13,CCOCCn1c(N2CCCN(C)CC2)nc2ccccc21,inactive
14,CC(=O)NCCCCCC(=O)O,inactive
15,Cn1c(=O)c2[nH]c(Br)nc2n(C)c1=O,inactive
16,O=[N+]([O-])c1cccc(S(=O)(=O)NCCNS(=O)(=O)c2cccc([N+](=O)[O-])c2)c1,inactive
17,OC(C#CCN1CCCC1)(c1ccccc1)c1ccccc1,inactive
18,CCc1oc2ccccc2c1C(=O)c1cc(Br)c(O)c(Br)c1,31.6 µM (active)
19,CC(C)Cn1cnc2c1c(=O)n(C)c(=O)n2C,inactive

row,SMILES,Potency
1,Cc1nc(-c2ccc(Cl)cc2)oc1COC(C)(C)C(=O)O,inactive
2,NS(=O)(=O)Cc1noc2ccccc12,inactive
3,O=C(CCCN1CC=C(n2c(=O)[nH]c3ccccc32)CC1)c1ccc(F)cc1,inactive
4,OC1C(O)C(O)C(O)C(O)C1O (configuration not stated),inactive
5,CC(=O)NC(=O)c1ccccc1O,inactive
6,CCN(CC)CCOC(=O)C(Cc1cccc2ccccc12)CC1CCCO1 (configuration not stated),inactive
7,OCc1ccccn1,inactive
8,CCOC(=O)Nc1ccc2c(c1)N(C(=O)CCN1CCOCC1)c1ccccc1S2,inactive
9,CC(=O)O[C@]1(C(C)=O)CC[C@H]2[C@@H]3C=C(Cl)C4=CC(=O)CC[C@]4(C)[C@H]3CC[C@@]21C,inactive
10,Cc1cccc(C)c1NC(=O)c1ccccc1C(=O)O,inactive
11,CCC1Nc2cc(Cl)c(S(N)(=O)=O)cc2S(=O)(=O)N1 (configuration not stated),inactive
12,Nc1ccc(S(=O)(=O)NCc2ccccc2)cc1,inactive
13,CCN(CC)CCOc1ccc2c(c1)C(=O)c1cc(OCCN(CC)CC)ccc1-2,inactive
14,COc1ccc(C(=O)c2ccccc2O)c(O)c1,inactive
15,CC(C)=CCOc1ccc(/C=C/C(=O)c2ccc(OCC=C(C)C)cc2OCC(=O)O)cc1,79.4 µM (active)
16,CCCCN=C(N)N=C(N)N,inactive
17,CCN(CC)CCOC(=O)C1(c2ccccc2)CCCC1,inactive
18,CO[C@]12C[C@@H](COC(=O)c3cncc(Br)c3)CN(C)[C@@H]1Cc1cn(C)c3cccc2c13,inactive
